Among the data in PubChem BioAssay (EPA / NIEHS) are AC50 and outcome values, retold here.

The AC50 is the concentration at which the activity in the assay is half-maximal.

Holding throughout (settings): mRNA level, 48 h; actives raise or lower the signal
Read-out in one experiment: CYP4A11 (gene 1579)
Description: LTEA_HepaRG_CYP4A11: Life Technologies and Expression Analysis (LTEA) Assay for CYP4A11 using HepaRG (AID 2283486). The essentials: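 Readout is CYP4A11 mRNA induction or suppression (qRT-PCR, ACTB/GAPDH/POLR2A normalization) in human HepaRG cells after 48 h chemical treatment, concentrations to 100 uM in 0.5% DMSO, fitted bidirectionally against vehicle.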

Read-out in experiment [1]: Cytochrome P450 3A4 (Homo sapiens) (UniProt P08684)
Nature of the experiment: LTEA_HepaRG_CYP3A4: Life Technologies and Expression Analysis (LTEA) Assay for CYP3A4 using HepaRG (AID 2283487). The essentials: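 Differentiated HepaRG cells in serum-free induction medium exposed in duplicate for 48 h to 8 half-log concentrations up to 100 uM in 0.5% DMSO. CYP3A4 mRNA measured by qRT-PCR normalized to ACTB, GAPDH and POLR2A; bidirectional fit versus DMSO.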

Read-out in experiment [2]: DNA damage-inducible transcript 3 (DDIT3), DDIT3 (gene 1649)
Nature of the experiment: LTEA_HepaRG_DDIT3: Life Technologies and Expression Analysis (LTEA) Assay for DNA damage-inducible transcript 3 (DDIT3) using HepaRG (AID 2283488). The essentials:
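HepaRG plated 48 h, switched to serum-free induction medium, dosed 48 h (100 uM top, half-log, 8 pts, 0.5% DMSO, n=2); RNA isolated; DDIT3 by qRT-PCR; bidirectional curve fit vs DMSO.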

Read-out in experiment [3]: Pro-epidermal growth factor (Homo sapiens) (UniProt P01133)
Description: LTEA_HepaRG_EGF: Life Technologies and Expression Analysis (LTEA) Assay for Epidermal growth factor (EGF) using HepaRG (AID 2283489). The essentials:
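EGF expression changes in human HepaRG cells are scored by bidirectional fitting relative to 0.5% DMSO controls. Chemicals are tested at eight half-log concentrations up to 100 uM for 48 h in serum-free induction medium.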

Read-out in experiment [4]: Early growth response protein 1 (EGR1) transcription factor, EGR1 (gene 1958)
Description: LTEA_HepaRG_EGR1: Life Technologies and Expression Analysis (LTEA) Assay for Early growth response protein 1 (EGR1) transcription factor using HepaRG (AID 2283490). The gist of the method:
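Read-out is EGR1 mRNA level by qRT-PCR, normalized to three housekeeping genes and analysed for gain or loss of signal against 0.5% DMSO. Source cells: human HepaRG, treated 48 h at up to 100 uM in half-log dilutions.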

Read-out in experiment [5]: Ezrin (EZR), EZR (gene 7430)
Description: LTEA_HepaRG_EZR: Life Technologies and Expression Analysis (LTEA) Assay for Ezrin (EZR) using HepaRG (AID 2283491). The essentials:
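Differentiated human HepaRG cells, 48 h after plating, were exposed in serum-free induction medium for 48 hours to eight half-log concentrations up to 100 uM in 0.5% DMSO. EZR mRNA was measured by TaqMan qRT-PCR, normalized to ACTB, GAPDH and POLR2A, and fitted bidirectionally against DMSO.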

Read-out in experiment [6]: Cytochrome P450 3A7 (Homo sapiens) (UniProt P24462)
Nature of the experiment: LTEA_HepaRG_CYP3A7: Life Technologies and Expression Analysis (LTEA) Assay for CYP3A7 using HepaRG (AID 2283492). The essentials:
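Cells were thawed, plated, cultured 48 h, then treated for a further 48 h with chemicals (eight-point half-log series from 100 uM, 0.5% DMSO). RNA was isolated and CYP3A7 expression quantified by qRT-PCR normalised to ACTB, GAPDH and POLR2A.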

Read-out in a further experiment: CYP3A5 (gene 1577)
Nature of the experiment: LTEA_HepaRG_CYP3A5: Life Technologies and Expression Analysis (LTEA) Assay for CYP3A5 using HepaRG (AID 2283493). The gist of the method:
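HepaRG plated 48 h, switched to serum-free induction medium, chemicals added 48 h (max 100 uM, half-log, 0.5% DMSO). RNA isolated; CYP3A5 by TaqMan qRT-PCR. Gain/loss vs DMSO.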

Read-out in experiment [7]: Fatty Acid-Binding Protein 1 (FABP1), FABP1 (gene 2168)
Description: LTEA_HepaRG_FABP1: Life Technologies and Expression Analysis (LTEA) Assay for Fatty Acid-Binding Protein 1 (FABP1) using HepaRG (AID 2283494). The gist of the method:
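HepaRG, 48 h post-plating switched to serum-free induction medium, then dosed 48 h (duplicate, 8 pts, ≤100 uM, 0.5% DMSO). RNA → Fluidigm TaqMan qRT-PCR, FABP1 normed to ACTB/GAPDH/POLR2A. Bidirectional curve fit vs DMSO.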

Read-out in experiment [8]: Cytochrome P450 4A22 (Homo sapiens) (UniProt Q5TCH4)
Description: LTEA_HepaRG_CYP4A22: Life Technologies and Expression Analysis (LTEA) Assay for Cytochrome P450 4A22 (CYP4A22) using HepaRG (AID 2283495). The essentials:
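Cryopreserved HepaRG cells, plated and cultured 48 h, then switched to serum-free induction medium and treated 48 h (duplicates, up to 100 uM, half-log steps, 0.5% DMSO). Expression change of CYP4A22 was fitted bidirectionally against vehicle.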

Read-out in experiment [9]: Cytochrome P450 7A1 (Homo sapiens) (UniProt P22680)
Description: LTEA_HepaRG_CYP7A1: Life Technologies and Expression Analysis (LTEA) Assay for Cytochrome P450 7A1 (CYP7A1) using HepaRG (AID 2283496). The essentials:
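HepaRG cells plated 48 h, then switched to serum-free induction medium and exposed in duplicate for 48 h to 8-point half-log series from 100 uM in 0.5% DMSO. CYP7A1 mRNA by qRT-PCR (TaqMan), normalized to ACTB/GAPDH/POLR2A; bidirectional fit versus DMSO.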

Read-out in experiment [10]: Glutathione S-Transferase (GSTA2), GSTA2 (gene 2939)
Nature of the experiment: LTEA_HepaRG_GSTA2: Life Technologies and Expression Analysis (LTEA) Assay for Glutathione S-Transferase (GSTA2) using HepaRG (AID 2283497). The gist of the method:
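HepaRG, 48 h dosing, 8-pt half-log CRC from 100 uM, 0.5% DMSO vehicle, n=2; RNA → Fluidigm TaqMan qRT-PCR; GSTA2 vs ACTB/GAPDH/POLR2A; gain/loss fit vs DMSO.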

Read-out in experiment [11]: growth arrest and DNA damage 45 (GADD45G), GADD45G (gene 10912)
Description: LTEA_HepaRG_GADD45G: Life Technologies and Expression Analysis (LTEA) Assay for growth arrest and DNA damage 45 (GADD45G) using HepaRG (AID 2283499). The essentials: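 Human hepatic HepaRG line treated 48 h with chemicals (eight concentrations, half-log steps from 100 uM); transcript induction or repression of GADD45G scored by qRT-PCR versus DMSO vehicle.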

Read-out in experiment [12]: Glutamate-cysteine ligase regulatory (GCLM), GCLM (gene 2730)
Nature of the experiment: LTEA_HepaRG_GCLM: Life Technologies and Expression Analysis (LTEA) Assay for Glutamate-cysteine ligase regulatory (GCLM) using HepaRG (AID 2283500). The essentials:
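Cells were plated, cultured 48 h, switched to serum-free induction medium, then dosed in duplicate for 48 h at eight half-log concentrations up to 100 uM. RNA was then profiled by qRT-PCR; gain or loss versus DMSO was fitted.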

Read-out in experiment [13]: Heat shock 70 kDa protein 1 (HSPA1A), gene 3303
Nature of the experiment: LTEA_HepaRG_HSPA1A: Life Technologies and Expression Analysis (LTEA) Assay for Heat shock 70 kDa protein 1 (HSPA1A) using HepaRG (AID 2283502). The gist of the method: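 Readout is HSPA1A transcript level by microfluidic qRT-PCR, normalized to three housekeeping genes and analysed for gain or loss of signal relative to 0.5% DMSO. Human HepaRG cultures received test chemicals for 48 h at up to 100 uM.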

Read-out in experiment [14]: Hypoxia-inducible factor 1-alpha (Homo sapiens) (UniProt Q16665)
Description: LTEA_HepaRG_HIF1A: Life Technologies and Expression Analysis (LTEA) Assay for Hypoxia-inducible factor 1 (HIF1A) Trancription factor using HepaRG (AID 2283503). The essentials:
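Differentiated HepaRG cells in serum-free induction medium exposed 48 h, in duplicate, to 8-point half-log series from 100 uM in 0.5% DMSO. HIF1A mRNA measured by TaqMan qRT-PCR, normalized to ACTB/GAPDH/POLR2A, fitted bidirectionally versus DMSO.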

Read-out in experiment [15]: 3-Hydroxy-3-Methylglutaryl-CoA Synthase 2 (HMGCS2), HMGCS2 (gene 3158)
Description: LTEA_HepaRG_HMGCS2: Life Technologies and Expression Analysis (LTEA) Assay for 3-Hydroxy-3-Methylglutaryl-CoA Synthase 2 (HMGCS2) using HepaRG (AID 2283504). The essentials: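 Expression of HMGCS2 in human HepaRG liver cells is measured by qRT-PCR 48 h after dosing (highest 100 uM, half-log series, 0.5% DMSO). Values come from bidirectional concentration-response fitting with DMSO as baseline.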

Read-out in a further experiment: HGF (gene 3082)
Nature of the experiment: LTEA_HepaRG_HGF: Life Technologies and Expression Analysis (LTEA) Assay for Hepatocyte Growth Facto (HGF) using HepaRG (AID 2283505). The essentials:
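Gain or loss of HGF mRNA in human HepaRG liver cells after 48 h chemical exposure; eight concentrations up to 100 uM with 0.5% DMSO vehicle, quantified by TaqMan qRT-PCR.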

Read-out in experiment [16]: Glutathione S-transferase M3 (GSTM3), GSTM3 (gene 2947)
Description: LTEA_HepaRG_GSTM3: Life Technologies and Expression Analysis (LTEA) Assay for Glutathione S-transferase M3 (GSTM3) using HepaRG (AID 2283501). The essentials: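 Changes in GSTM3 expression, an oxidative-stress marker, were scored by bidirectional curve fitting against 0.5% DMSO vehicle. Human HepaRG cultures received chemicals for 48 h in duplicate, highest concentration 100 uM with half-log dilutions.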

Read-out in experiment [17]: Glutamate-cysteine ligase catalytic (GCLC), GCLC (gene 2729)
Description: LTEA_HepaRG_GCLC: Life Technologies and Expression Analysis (LTEA) Assay for Glutamate-cysteine ligase catalytic (GCLC) using HepaRG (AID 2283498). The gist of the method: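 Read-out is GCLC transcript level by Fluidigm-based TaqMan qRT-PCR, normalized to three housekeeping genes and fitted in both directions relative to 0.5% DMSO. Human HepaRG cells received chemicals for 48 h, up to 100 uM.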

Activity calls are given as the source filed them. The calls were made as follows: active = hit-call score of the fitted dose curve at least 0.9, where 1 is the maximum; inactive = score below 0.9.

Sequence of Cytochrome P450 3A4 (Homo sapiens) (P08684 whole entry, looked up): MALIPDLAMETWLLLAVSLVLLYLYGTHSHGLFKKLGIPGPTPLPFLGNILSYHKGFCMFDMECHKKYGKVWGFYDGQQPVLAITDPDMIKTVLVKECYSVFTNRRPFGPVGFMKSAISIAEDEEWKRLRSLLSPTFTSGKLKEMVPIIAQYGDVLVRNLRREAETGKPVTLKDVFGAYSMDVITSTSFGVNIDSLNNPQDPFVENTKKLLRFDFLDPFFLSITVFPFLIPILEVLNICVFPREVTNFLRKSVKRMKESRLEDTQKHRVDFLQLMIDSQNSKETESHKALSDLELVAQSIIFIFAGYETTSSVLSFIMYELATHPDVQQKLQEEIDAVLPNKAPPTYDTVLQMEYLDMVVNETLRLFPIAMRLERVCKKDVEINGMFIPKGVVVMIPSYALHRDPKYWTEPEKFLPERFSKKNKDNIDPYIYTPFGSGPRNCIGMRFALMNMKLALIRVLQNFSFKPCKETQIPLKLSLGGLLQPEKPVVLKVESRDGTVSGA
Sequence of Hypoxia-inducible factor 1-alpha (Homo sapiens) (Q16665 whole entry, looked up): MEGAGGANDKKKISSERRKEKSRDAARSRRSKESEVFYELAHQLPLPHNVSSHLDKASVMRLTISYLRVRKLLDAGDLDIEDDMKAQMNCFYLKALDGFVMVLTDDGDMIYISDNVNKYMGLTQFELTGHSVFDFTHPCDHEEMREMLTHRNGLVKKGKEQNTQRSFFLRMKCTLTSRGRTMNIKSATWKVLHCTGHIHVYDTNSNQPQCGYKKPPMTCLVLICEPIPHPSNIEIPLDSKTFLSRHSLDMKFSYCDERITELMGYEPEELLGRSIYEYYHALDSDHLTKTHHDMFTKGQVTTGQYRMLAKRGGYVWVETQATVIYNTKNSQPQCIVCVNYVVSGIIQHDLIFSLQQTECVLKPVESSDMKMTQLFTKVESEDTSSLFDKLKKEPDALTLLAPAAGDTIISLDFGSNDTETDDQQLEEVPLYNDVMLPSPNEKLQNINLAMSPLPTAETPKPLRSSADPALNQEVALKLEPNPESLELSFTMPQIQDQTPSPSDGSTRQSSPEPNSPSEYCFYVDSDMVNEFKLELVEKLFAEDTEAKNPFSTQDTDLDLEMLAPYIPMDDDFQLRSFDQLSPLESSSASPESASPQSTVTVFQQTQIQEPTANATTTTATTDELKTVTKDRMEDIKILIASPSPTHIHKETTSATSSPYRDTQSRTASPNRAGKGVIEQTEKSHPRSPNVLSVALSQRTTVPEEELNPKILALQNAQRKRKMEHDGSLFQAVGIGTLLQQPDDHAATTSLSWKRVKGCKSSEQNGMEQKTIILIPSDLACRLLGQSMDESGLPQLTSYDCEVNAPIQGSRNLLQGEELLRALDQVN
Sequence of Cytochrome P450 3A7 (Homo sapiens) (P24462 whole entry, looked up): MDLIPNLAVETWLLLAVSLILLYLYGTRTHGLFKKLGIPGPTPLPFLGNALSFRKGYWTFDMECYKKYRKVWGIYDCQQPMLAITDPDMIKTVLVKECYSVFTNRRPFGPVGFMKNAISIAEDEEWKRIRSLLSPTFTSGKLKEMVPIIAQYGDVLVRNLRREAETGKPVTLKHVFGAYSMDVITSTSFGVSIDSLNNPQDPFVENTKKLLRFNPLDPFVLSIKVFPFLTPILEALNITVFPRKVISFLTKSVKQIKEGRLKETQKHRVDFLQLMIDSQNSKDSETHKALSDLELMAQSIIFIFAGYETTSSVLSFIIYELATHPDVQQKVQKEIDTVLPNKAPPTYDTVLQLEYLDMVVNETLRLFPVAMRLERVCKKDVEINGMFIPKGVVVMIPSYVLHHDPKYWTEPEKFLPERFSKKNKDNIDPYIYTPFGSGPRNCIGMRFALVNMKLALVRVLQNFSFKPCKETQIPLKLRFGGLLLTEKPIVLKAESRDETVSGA

Take `CO/C=C(/C(=O)OC)c1ccccc1COc1cccc(C(F)(F)F)n1`: the concentration at half-maximal activity (AC50) is 3.9 µM (active) in the experiment with CYP4A11 (gene 1579); 8.05 µM (active) in experiment [1]; 8.83 µM (active) in experiment [2]; 50 µM (active) in [3]; 5.1 µM (active) in experiment [5]; 3.4 µM (active) in experiment [6]. Also, the AC50 is 12.1 µM (active) with CYP3A5 (gene 1577); 5.35 µM (active) in experiment [7]; 5.06 µM (active) in [8]; 8.85 µM (active) in experiment [9]; 9.29 µM (active) in experiment [10]; 6.56 µM (active) in experiment [11]. Besides, the AC50 in experiment [12] was 8.95 µM (active); in experiment [14], 32 µM (active); in experiment [15], 6.85 µM (active); with HGF (gene 3082), 50 µM (active). The compound was called inactive in experiment [4] and in experiment [13].

For the compound `CCC(=O)O[C@H]1CC[C@H]2[C@@H]3CCC4=CC(=O)CC[C@]4(C)[C@H]3CC[C@]12C`, the AC50 in the experiment with CYP4A11 (gene 1579) is 1.16 µM (active); in [7], 19.9 µM (active); in experiment [8], 0.308 µM (active); in [9], 13.1 µM (active). Also, the call in experiment [1], in [2], in experiment [3], in experiment [4], in [5] and in experiment [6] was inactive. For the same compound, the result (in the experiment with CYP3A5 (gene 1577); in experiment [10]; in experiment [11]; in experiment [12]; in [16]; in experiment [13]) was inactive. Besides, the compound was called inactive (in experiment [14]; in experiment [15]; in the experiment with HGF (gene 3082)).

Consider `CCC(C)(CC)c1cc(NC(=O)c2c(OC)cccc2OC)on1`, for which the AC50 with CYP4A11 (gene 1579) is 26.2 µM (active); in experiment [1] it was 0.541 µM (active); in experiment [2] it was 83.3 µM (active); in experiment [6] it was 1.39 µM (active); in experiment [7], 4.89 µM (active); in [8] it was 19.5 µM (active). Also, the values for the AC50 in experiment [17] and in experiment [11] were 63.8 µM (active) and 80.1 µM (active), respectively. The compound was called inactive (in experiment [3]; in experiment [4]; in experiment [5]; in the experiment with CYP3A5 (gene 1577); in experiment [9]; in experiment [10]). In addition, the result (in [12]; in [16]; in experiment [13]; in experiment [14]; in experiment [15]; in the experiment with HGF (gene 3082)) was inactive.
